Assay results as given in PubChem BioAssay (NCI).
Values joined by “and” are separate entries in the source; they are usually repeats but may differ in a detail not shown here. Equal values may be shown once. About 83,000 compounds went through this panel and 20% of them were active in at least one assay; those are over-represented in the sample as a whole.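 Negative percent growth values reflect cell death: -40 means 40% of the cells present at the start died, and -100 means all died.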 Some compounds were tested as several samples or in several runs, with calls that do not always agree. Active and inactive are the calls of the source. The calls were made as follows: active = growth percent below 10; inactive = the rest.

Key:
Test in all cases: NCI-60 one-dose screen, 48 h (100 = growth as untreated, 0 = no growth, -100 = all killed)
Settings in all cases: 10 µM unless noted
[1] = system: SK-MEL-2 melanoma
[2] = system: EKVX NSCLC
[3] = system: SN12C renal
[4] = system: UO-31 renal
[5] = system: TK-10 renal
[6] = system: ACHN renal
[7] = system: CAKI-1 renal
[8] = system: A498 renal
[9] = system: CCRF-CEM leukemia
[10] = system: MOLT-4 leukemia
[11] = system: SR leukemia
[12] = system: RPMI-8226 leukemia
[13] = system: OVCAR-8 ovarian
[14] = system: OVCAR-5 ovarian
[15] = system: OVCAR-4 ovarian
[16] = system: SK-OV-3 ovarian
[17] = system: OVCAR-3 ovarian
[18] = system: HS 578T breast
[19] = system: NCI/ADR-RES ovarian
[20] = system: IGROV1 ovarian

| Structure (SMILES) | growth [1] | growth [2] | growth [3] | growth [4] | growth [5] | growth [6] | growth [7] | growth [8] | growth [9] | growth [10] | growth [11] | growth [12] | growth [13] | growth [14] | growth [15] | growth [16] | growth [17] | growth [18] | growth [19] | growth [20] |
| --- | --- | --- | --- | --- | --- | --- | --- | --- | --- | --- | --- | --- | --- | --- | --- | --- | --- | --- | --- | --- |
| CCCCCC/C=C1\CCC(CN2CCCC2)C1=O (stereo not drawn) | 114% (inactive) | 113% (inactive) | 103% (inactive) | 90.4% (inactive) | 124% (inactive) | 114% (inactive) | 102% (inactive) | 94.1% (inactive) | 33.1% (inactive) | 60.2% (inactive) | 43.5% (inactive) | -12.2% (active) | 106% (inactive) | 135% (inactive) | 109% (inactive) | 110% (inactive) | 103% (inactive) | 96.3% (inactive) | 105% (inactive) | – |
| CCOC(=O)/C(=C\c1ccc2ccccc2c1)P(=O)(OCC)OCC | 54.7% (inactive) | 71% (inactive) | 17% (inactive) | 12.4% (inactive) | 61.4% (inactive) | 14% (inactive) | 45.5% (inactive) | 55.3% (inactive) | -36.6% (active) | -25.1% (active) | -19.4% (active) | -25.3% (active) | 20.1% (inactive) | 56.9% (inactive) | 62% (inactive) | 113% (inactive) | – | 16.7% (inactive) | 10.4% (inactive) | 56% (inactive) |
| O=C1C=CC(O)=CC1=P(c1ccccc1)(c1ccccc1)c1ccccc1 | 82.6% (inactive) | 93.8% (inactive) | 89.4% (inactive) | 71.8% (inactive) | 96.3% (inactive) | 99.2% (inactive) | 86.2% (inactive) | 58.6% (inactive) | 86.9% (inactive) | 101% (inactive) | 78.8% (inactive) | 74.2% (inactive) | 92.4% (inactive) | 74.7% (inactive) | 94% (inactive) | 91.5% (inactive) | 102% (inactive) | 83.2% (inactive) | 102% (inactive) | – |
| O=C(Nc1ccc(Cl)c(Cl)c1)OCc1ccco1 | 28.9% (inactive) | 56.9% (inactive) | 48.8% (inactive) | 36.1% (inactive) | 58.2% (inactive) | 32.5% (inactive) | 25.4% (inactive) | 71.5% (inactive) | 39.3% (inactive) | 34.1% (inactive) | 25.7% (inactive) | 51.3% (inactive) | 47.1% (inactive) | 76.5% (inactive) | 64% (inactive) | 83.3% (inactive) | 47% (inactive) | 20.5% (inactive) | 34.4% (inactive) | 52.7% (inactive) |
| COc1cc(/C=C2\SC(=S)N(/C=C/c3nc4ccccc4[nH]c3=O)C2=O)cc(OC)c1OC | 81.1% (inactive) | 84.6% (inactive) | 98.2% (inactive) | 2.14% (active) | 70.1% (inactive) | 82.4% (inactive) | 87.2% (inactive) | 60% (inactive) | 91.7% (inactive) | 91.2% (inactive) | 63.6% (inactive) | 86.2% (inactive) | 86.4% (inactive) | 88.3% (inactive) | 84.5% (inactive) | 76.3% (inactive) | 89.4% (inactive) | 74.4% (inactive) | 86.6% (inactive) | – |
| CC1(C)N=c2cc3c(cc2N1c1ccc(Cl)cc1)=Nc1ccccc1N3c1ccc(Cl)cc1 | -1.35% (active) | 52.9% (inactive) | 75.7% (inactive) | -37.1% (active) | 65.2% (inactive) | 40.2% (inactive) | 44.2% (inactive) | 26.7% (inactive) | -25.3% (active) | -32.2% (active) | -41.9% (active) | -27.5% (active) | 21% (inactive) | 25.5% (inactive) | 39.1% (inactive) | 59.4% (inactive) | 35.9% (inactive) | – | 20.4% (inactive) | – |
| OC(c1cc2ccc(C(F)(F)F)cc2c2cc(C(F)(F)F)ccc12)C1CCCCN1 (stereo not drawn) | -83.1% (active) | -96.7% (active) | -90.8% (active) | -95.8% (active) | -89.5% (active) | -94.1% (active) | -93.8% (active) | -65.6% (active) | -68% (active) | -73.4% (active) | -84.7% (active) | -54.5% (active) | -63.8% (active) | -99% (active) | -100% (active) | -100% (active) | -100% (active) | -44.2% (active) | -84.6% (active) | -83.9% (active) |
| OC(c1cc(-c2ccc(C(F)(F)F)cc2)nc(C(F)(F)F)c1)C1CCCCN1 (stereo not drawn) | -61% (active) and 21.8% (inactive) | 27.2% (inactive) and 3.74% (active) and 67.6% (inactive) | -50.3% (active) and -86.4% (active) and 28.5% (inactive) | 15.4% (inactive) and -59.3% (active) and 30.6% (inactive) | -57.8% (active) and -14.4% (active) and 50.3% (inactive) | -24% (active) and 0.945% (active) and 24.3% (inactive) | -7.29% (active) and -52.3% (active) and 45.9% (inactive) | 28% (inactive) and -60.5% (active) and 46.4% (inactive) | 0.247% (active) and -56.8% (active) and 17% (inactive) | -21.7% (active) and -2.33% (active) | -37.6% (active) and -57.5% (active) and -38.9% (active) | -35.4% (active) and -61.4% (active) and -21% (active) | -57.7% (active) and -54.5% (active) and -34.4% (active) | 30.4% (inactive) and -33.3% (active) and 61% (inactive) | -6.94% (active) and -29.6% (active) and 39.1% (inactive) | 24.4% (inactive) and 39.9% (inactive) and 86.2% (inactive) | – | -3.8% (active) and -53.8% (active) and 48.9% (inactive) | -31.5% (active) and -50% (active) and 25% (inactive) | -25.6% (active) and -92.4% (active) and 30.5% (inactive) |
| CN(C)CCN(C)CC(C)(C)C(=O)/C=C/c1ccc(Cl)c(Cl)c1 | -93.3% [100 µM] (active) | -82.4% [100 µM] (active) | -96.2% [100 µM] (active) | -100% [100 µM] (active) | -97.7% [100 µM] (active) | -100% [100 µM] (active) | -100% [100 µM] (active) | -96% [100 µM] (active) | -0.943% [100 µM] (active) | -23.3% [100 µM] (active) | -25.9% [100 µM] (active) | -30.6% [100 µM] (active) | -86.5% [100 µM] (active) | -93.4% [100 µM] (active) | -98.5% [100 µM] (active) | -97.7% [100 µM] (active) | -98.4% [100 µM] (active) | -39.5% [100 µM] (active) | -47.2% [100 µM] (active) | -92.2% [100 µM] (active) |
| OC(c1cc(C23CC4CC(CC(C4)C2)C3)nc2c(Cl)cc(Cl)cc12)C1CCCCN1 (stereo not drawn) | -73.5% (active) | -33.6% (active) | -61.4% (active) | -83.3% (active) | -88.1% (active) | -70.1% (active) | -54.5% (active) | -1.09% (active) | -45.3% (active) | -53.2% (active) | -60.1% (active) | -45.4% (active) | -53.9% (active) | -56% (active) | -78.2% (active) | -10.3% (active) | – | -49.9% (active) | -51.2% (active) | -61.7% (active) |
| CC(C)=C1C=C2CC[C@@H]3[C@](C)(CCC[C@@]3(C)C(=O)O)[C@H]2CC1 | 109% (inactive) | 93.4% (inactive) | 106% (inactive) | 88.9% (inactive) | 93.2% (inactive) | 104% (inactive) | 99.6% (inactive) | 109% (inactive) | 106% (inactive) | 96.6% (inactive) | 99% (inactive) | 107% (inactive) | 100% (inactive) | 96.8% (inactive) | 94.4% (inactive) | 105% (inactive) | – | 110% (inactive) | 100% (inactive) | 103% (inactive) |
| O=[N+]([O-])c1ccc(Oc2ccccc2Cl)c([N+](=O)[O-])c1 | 88.6% (inactive) | 104% (inactive) | 90.4% (inactive) | 81.9% (inactive) | 98.7% (inactive) | 100% (inactive) | 82.7% (inactive) | 84.7% (inactive) | 57.8% (inactive) | 22.7% (inactive) | 1.58% (active) | 78.4% (inactive) | 93.2% (inactive) | 116% (inactive) | 56.4% (inactive) | 99.8% (inactive) | – | 77.7% (inactive) | 72.7% (inactive) | 104% (inactive) |
| NC(=S)Nc1ccc2c(c1)Cc1ccccc1-2 | 89.6% (inactive) | 67.1% (inactive) | 89.4% (inactive) | 55.2% (inactive) | 121% (inactive) | 91.7% (inactive) | 92.1% (inactive) | 110% (inactive) | 70.5% (inactive) | 88.7% (inactive) | 84.9% (inactive) | 62.1% (inactive) | 84.5% (inactive) | 101% (inactive) | 83.4% (inactive) | 98.1% (inactive) | 98.3% (inactive) | 88.2% (inactive) | 88.2% (inactive) | – |
| NC1=C(Br)C(=O)c2ncccc2C1=O | -54.1% (active) | -14.2% (active) | -84.8% (active) | -96.8% (active) | 79.1% (inactive) | -7.81% (active) | -81.2% (active) | 113% (inactive) | 10.5% (inactive) | -5.62% (active) | -27.8% (active) | 0.625% (active) | 10.3% (inactive) | -49.4% (active) | -89.5% (active) | 34.9% (inactive) | -11.9% (active) | -13.1% (active) | 9.48% (active) | – |
| O=C(NNc1ccccc1)OCc1ccccc1 | 86.1% (inactive) | 91% (inactive) | 84.9% (inactive) | 56.8% (inactive) | 90% (inactive) | 50.2% (inactive) | 28.3% (inactive) | 86.1% (inactive) | 22% (inactive) | 26.9% (inactive) | 47.1% (inactive) | 64.2% (inactive) | 61.4% (inactive) | 53.1% (inactive) | 112% (inactive) | 105% (inactive) | 91.4% (inactive) | 91.8% (inactive) | 55.2% (inactive) | 58.7% (inactive) |
